# Assay results taken from ChEMBL document CHEMBL1961873, “Compounds: GSK PKIS; Assays: Nanosyn kinase panel” (2012).
# Experiments:
# [1] = target: Sphingosine kinase 1 (Homo sapiens) (UniProt Q9NYA1); conditions: at 1 µM;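 note: mean SPHK1 inhibition value reported from the GSK PKIS kinase panel screen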
# [2] = target: T1, Sphingosine kinase 2 (Homo sapiens) (UniProt Q9NRA0); conditions: at 0.1 µM
# T1 sequence (whole entry): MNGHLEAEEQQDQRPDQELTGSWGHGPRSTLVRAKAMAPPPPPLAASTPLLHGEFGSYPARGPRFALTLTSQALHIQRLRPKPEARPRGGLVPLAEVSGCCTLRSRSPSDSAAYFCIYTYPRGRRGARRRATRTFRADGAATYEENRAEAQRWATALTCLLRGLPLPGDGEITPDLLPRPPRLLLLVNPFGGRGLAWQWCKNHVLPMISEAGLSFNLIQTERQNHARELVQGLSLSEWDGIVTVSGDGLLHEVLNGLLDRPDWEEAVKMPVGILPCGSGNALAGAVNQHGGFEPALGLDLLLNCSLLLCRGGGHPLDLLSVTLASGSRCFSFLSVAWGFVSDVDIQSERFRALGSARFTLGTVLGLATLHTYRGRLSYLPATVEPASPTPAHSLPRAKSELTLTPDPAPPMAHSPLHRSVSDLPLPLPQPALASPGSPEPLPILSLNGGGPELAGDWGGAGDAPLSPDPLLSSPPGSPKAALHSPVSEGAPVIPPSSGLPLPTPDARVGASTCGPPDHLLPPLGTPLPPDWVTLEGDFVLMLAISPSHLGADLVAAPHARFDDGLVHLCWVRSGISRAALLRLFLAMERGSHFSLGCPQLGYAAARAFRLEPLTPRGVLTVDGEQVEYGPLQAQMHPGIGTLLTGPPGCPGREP
# [3] = target: T1, Sphingosine kinase 2 (Homo sapiens); conditions: at 1 µM
# [4] = target: Casein kinase II subunit alpha (Homo sapiens) (UniProt P68400); conditions: at 0.1 µM
# [5] = target: Casein kinase II subunit alpha (Homo sapiens) (UniProt P68400); conditions: at 1 µM
# [6] = target: T2, Inhibitor of nuclear factor kappa-B kinase subunit alpha (Homo sapiens) (UniProt O15111); conditions: at 0.1 µM
# T2 sequence (whole entry): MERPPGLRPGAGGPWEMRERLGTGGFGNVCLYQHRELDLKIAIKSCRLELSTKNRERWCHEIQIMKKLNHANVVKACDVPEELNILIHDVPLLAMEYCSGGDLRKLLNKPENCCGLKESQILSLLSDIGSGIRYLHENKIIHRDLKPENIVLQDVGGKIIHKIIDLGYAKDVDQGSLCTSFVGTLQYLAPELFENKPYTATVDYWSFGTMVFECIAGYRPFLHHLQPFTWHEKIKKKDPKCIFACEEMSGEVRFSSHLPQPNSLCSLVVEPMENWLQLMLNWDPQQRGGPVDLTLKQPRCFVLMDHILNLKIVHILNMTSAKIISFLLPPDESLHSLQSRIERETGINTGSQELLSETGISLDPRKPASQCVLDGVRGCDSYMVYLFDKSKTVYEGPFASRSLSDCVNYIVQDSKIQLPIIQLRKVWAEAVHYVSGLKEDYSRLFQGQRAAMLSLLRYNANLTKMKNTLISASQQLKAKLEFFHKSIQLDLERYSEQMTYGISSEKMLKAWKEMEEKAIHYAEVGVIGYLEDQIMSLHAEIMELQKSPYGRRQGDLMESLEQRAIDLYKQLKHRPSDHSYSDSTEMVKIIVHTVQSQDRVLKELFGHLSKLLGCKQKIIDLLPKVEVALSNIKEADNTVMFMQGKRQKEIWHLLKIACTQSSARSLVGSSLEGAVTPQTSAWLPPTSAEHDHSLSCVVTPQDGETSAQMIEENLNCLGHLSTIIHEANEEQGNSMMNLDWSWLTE
# [7] = target: T2, Inhibitor of nuclear factor kappa-B kinase subunit alpha (Homo sapiens); conditions: at 1 µM
# [8] = target: T3, Inhibitor of nuclear factor kappa-B kinase subunit beta (Homo sapiens) (UniProt O14920); conditions: at 0.1 µM
# T3 sequence (whole entry): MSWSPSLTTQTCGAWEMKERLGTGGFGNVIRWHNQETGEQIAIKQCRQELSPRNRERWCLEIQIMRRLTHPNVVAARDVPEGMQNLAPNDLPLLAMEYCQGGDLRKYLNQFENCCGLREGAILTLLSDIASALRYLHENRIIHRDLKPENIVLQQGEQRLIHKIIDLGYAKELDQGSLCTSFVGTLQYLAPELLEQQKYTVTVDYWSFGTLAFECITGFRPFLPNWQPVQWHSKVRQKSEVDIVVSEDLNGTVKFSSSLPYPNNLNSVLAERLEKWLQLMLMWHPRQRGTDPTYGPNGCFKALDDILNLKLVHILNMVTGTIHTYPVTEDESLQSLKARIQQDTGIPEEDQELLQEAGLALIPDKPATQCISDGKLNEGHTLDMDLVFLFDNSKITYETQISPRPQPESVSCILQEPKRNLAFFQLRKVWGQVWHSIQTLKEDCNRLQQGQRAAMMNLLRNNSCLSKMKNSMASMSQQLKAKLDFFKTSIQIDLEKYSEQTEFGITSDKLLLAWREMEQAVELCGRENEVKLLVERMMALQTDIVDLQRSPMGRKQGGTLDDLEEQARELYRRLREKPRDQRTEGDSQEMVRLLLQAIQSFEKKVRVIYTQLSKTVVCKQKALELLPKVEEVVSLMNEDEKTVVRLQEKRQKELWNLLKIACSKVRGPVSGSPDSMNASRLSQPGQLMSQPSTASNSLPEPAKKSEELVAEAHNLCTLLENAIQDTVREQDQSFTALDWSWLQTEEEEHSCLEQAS
# [9] = target: T3, Inhibitor of nuclear factor kappa-B kinase subunit beta (Homo sapiens); conditions: at 1 µM
# [10] = target: T4, Inhibitor of nuclear factor kappa-B kinase subunit epsilon (Homo sapiens) (UniProt Q14164); conditions: at 0.1 µM
# T4 sequence (whole entry): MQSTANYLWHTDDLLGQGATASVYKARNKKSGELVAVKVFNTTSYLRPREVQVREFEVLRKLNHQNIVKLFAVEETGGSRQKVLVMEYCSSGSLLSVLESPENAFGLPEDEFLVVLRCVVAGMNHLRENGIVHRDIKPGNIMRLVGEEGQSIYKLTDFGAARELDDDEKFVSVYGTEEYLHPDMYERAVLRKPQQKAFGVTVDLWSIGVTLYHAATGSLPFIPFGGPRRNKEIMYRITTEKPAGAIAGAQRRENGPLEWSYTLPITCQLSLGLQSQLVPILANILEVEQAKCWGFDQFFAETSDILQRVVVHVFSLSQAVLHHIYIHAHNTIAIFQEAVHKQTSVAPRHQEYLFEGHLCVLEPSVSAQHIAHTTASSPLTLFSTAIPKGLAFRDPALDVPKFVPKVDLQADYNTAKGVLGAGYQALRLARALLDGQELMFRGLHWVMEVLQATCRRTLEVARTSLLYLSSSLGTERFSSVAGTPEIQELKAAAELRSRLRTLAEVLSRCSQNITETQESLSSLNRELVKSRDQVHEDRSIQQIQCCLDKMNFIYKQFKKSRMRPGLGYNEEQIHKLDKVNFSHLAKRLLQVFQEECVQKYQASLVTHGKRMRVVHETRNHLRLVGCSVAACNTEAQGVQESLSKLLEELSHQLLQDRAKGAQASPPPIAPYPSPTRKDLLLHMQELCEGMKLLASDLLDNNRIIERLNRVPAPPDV
# [11] = target: T4, Inhibitor of nuclear factor kappa-B kinase subunit epsilon (Homo sapiens); conditions: at 1 µM
# [12] = target: T5, Serine/threonine-protein kinase Nek1 (Homo sapiens) (UniProt Q96PY6); conditions: at 0.1 µM
# T5 sequence (whole entry): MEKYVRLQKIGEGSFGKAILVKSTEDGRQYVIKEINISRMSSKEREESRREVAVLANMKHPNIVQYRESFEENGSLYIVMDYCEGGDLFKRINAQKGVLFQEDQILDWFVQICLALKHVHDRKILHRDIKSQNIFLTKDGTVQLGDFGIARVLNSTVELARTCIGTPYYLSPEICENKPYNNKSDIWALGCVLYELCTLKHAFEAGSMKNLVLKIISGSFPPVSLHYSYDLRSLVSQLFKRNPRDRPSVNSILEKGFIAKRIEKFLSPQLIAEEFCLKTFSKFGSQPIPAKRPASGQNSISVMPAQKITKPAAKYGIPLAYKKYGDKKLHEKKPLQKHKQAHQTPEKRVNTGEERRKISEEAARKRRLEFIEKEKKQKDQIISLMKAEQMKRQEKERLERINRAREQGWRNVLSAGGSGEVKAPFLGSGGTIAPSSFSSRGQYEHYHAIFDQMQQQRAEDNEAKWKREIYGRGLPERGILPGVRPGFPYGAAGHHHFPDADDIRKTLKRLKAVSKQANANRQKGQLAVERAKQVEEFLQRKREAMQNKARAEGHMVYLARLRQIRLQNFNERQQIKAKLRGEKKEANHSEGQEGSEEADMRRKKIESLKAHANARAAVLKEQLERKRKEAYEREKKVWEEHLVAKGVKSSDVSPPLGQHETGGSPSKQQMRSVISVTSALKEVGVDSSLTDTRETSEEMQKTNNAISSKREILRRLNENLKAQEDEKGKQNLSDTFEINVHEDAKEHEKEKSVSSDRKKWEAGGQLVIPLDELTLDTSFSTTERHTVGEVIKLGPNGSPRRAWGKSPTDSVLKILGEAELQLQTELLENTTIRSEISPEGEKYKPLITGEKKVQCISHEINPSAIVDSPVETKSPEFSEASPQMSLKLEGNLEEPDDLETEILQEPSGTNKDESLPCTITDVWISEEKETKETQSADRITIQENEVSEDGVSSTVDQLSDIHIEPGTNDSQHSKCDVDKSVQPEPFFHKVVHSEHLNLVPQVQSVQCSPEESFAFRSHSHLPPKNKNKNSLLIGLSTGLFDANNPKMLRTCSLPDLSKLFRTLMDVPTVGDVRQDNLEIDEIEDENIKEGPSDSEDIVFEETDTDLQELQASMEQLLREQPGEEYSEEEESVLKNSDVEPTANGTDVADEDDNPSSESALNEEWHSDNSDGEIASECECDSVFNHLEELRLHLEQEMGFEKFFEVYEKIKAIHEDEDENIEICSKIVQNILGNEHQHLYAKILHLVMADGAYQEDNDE
# [13] = target: T5, Serine/threonine-protein kinase Nek1 (Homo sapiens); conditions: at 1 µM
# [14] = target: T6, Serine/threonine-protein kinase Nek2 (Homo sapiens) (UniProt P51955); conditions: at 0.1 µM
# T6 sequence (whole entry): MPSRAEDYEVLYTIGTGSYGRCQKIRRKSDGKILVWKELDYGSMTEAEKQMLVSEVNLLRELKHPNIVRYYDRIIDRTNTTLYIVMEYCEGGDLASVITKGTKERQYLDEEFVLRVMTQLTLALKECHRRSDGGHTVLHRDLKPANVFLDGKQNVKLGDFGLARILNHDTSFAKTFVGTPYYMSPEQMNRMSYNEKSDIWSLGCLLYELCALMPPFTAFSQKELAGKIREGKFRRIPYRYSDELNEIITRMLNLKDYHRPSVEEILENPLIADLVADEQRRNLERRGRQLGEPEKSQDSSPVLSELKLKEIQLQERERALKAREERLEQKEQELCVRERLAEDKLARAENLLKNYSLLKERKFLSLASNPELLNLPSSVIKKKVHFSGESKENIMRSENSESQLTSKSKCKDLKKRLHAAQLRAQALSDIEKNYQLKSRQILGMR
# [15] = target: T6, Serine/threonine-protein kinase Nek2 (Homo sapiens); conditions: at 1 µM
# [16] = target: Serine/threonine-protein kinase Nek6 (Homo sapiens) (UniProt Q9HC98); conditions: at 0.1 µM
# [17] = target: Serine/threonine-protein kinase Nek6 (Homo sapiens) (UniProt Q9HC98); conditions: at 1 µM
# [18] = target: Serine/threonine-protein kinase Nek7 (Homo sapiens) (UniProt Q8TDX7); conditions: at 0.1 µM
# [19] = target: Serine/threonine-protein kinase Nek7 (Homo sapiens) (UniProt Q8TDX7); conditions: at 1 µM
# [20] = target: T7, Serine/threonine-protein kinase Nek9 (Homo sapiens) (UniProt Q8TD19); conditions: at 0.1 µM;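 note: reported value is the mean percent inhibition of NEK9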
# T7 sequence (whole entry): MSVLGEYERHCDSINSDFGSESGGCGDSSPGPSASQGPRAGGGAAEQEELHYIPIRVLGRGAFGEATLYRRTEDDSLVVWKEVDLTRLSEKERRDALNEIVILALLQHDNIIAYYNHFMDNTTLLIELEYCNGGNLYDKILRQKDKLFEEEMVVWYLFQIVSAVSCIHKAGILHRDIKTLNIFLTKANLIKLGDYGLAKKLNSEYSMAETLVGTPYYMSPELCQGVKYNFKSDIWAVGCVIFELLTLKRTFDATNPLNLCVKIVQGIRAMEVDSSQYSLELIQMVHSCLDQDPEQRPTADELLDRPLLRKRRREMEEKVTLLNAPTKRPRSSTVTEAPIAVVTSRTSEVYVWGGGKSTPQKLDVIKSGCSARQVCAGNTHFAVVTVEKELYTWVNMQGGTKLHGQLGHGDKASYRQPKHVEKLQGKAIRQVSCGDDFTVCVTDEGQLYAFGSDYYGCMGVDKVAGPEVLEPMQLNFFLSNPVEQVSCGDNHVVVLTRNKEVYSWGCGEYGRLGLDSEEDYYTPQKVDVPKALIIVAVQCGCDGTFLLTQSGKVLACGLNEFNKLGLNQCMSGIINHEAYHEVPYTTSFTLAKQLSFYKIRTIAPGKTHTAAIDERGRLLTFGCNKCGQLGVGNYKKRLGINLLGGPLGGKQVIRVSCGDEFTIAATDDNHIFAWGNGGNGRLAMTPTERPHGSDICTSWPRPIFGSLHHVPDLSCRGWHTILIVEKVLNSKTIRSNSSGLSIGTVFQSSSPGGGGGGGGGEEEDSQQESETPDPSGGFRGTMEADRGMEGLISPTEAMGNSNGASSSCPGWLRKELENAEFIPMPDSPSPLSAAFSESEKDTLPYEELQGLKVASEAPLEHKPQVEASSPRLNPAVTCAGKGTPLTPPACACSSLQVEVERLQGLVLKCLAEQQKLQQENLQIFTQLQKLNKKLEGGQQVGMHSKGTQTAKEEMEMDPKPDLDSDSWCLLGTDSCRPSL
# Casein kinase II subunit alpha (Homo sapiens), sequence (P68400 whole entry, looked up): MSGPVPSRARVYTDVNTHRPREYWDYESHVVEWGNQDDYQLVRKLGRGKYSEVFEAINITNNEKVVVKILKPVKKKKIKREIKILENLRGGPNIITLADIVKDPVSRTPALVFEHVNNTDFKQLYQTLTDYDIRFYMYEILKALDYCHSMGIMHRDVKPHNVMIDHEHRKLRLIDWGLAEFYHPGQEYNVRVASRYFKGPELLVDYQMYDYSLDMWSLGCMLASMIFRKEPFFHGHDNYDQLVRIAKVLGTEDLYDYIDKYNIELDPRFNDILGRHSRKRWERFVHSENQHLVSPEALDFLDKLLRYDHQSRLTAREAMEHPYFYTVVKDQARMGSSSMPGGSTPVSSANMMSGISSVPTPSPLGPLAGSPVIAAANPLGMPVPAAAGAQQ
# Serine/threonine-protein kinase Nek6 (Homo sapiens), sequence (Q9HC98 whole entry): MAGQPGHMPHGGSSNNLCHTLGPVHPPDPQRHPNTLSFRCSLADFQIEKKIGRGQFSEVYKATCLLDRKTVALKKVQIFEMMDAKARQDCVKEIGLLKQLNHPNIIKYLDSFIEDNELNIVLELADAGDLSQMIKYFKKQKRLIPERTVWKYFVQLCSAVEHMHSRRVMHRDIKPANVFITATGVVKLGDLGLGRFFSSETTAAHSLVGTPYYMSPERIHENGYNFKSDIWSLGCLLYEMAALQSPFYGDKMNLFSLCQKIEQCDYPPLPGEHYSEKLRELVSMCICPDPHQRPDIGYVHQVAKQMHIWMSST
# Serine/threonine-protein kinase Nek7 (Homo sapiens), sequence (Q8TDX7 whole entry, looked up): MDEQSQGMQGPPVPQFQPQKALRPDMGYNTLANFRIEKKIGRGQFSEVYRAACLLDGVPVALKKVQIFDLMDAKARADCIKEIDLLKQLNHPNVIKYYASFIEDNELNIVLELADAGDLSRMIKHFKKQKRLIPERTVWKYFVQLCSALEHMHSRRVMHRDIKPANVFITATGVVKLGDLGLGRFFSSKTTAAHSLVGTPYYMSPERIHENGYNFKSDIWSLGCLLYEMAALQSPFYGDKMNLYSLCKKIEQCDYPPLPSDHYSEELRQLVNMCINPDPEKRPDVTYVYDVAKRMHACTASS
# Sphingosine kinase 1 (Homo sapiens), sequence (Q9NYA1 whole entry): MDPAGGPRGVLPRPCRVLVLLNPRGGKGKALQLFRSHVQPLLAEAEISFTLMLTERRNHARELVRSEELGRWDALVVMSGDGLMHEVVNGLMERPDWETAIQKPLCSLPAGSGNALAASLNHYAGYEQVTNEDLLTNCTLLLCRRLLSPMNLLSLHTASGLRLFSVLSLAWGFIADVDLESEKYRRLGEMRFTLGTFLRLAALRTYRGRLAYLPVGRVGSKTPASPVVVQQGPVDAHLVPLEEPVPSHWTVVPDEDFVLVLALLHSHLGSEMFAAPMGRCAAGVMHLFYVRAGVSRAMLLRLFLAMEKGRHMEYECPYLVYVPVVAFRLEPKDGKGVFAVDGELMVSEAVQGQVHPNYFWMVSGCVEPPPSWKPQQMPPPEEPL
smiles,measurement,setting,value
CCn1c(-c2nonc2N)nc2cnc(Oc3cccc(NC(=O)c4ccc(OCCN5CCOCC5)cc4)c3)cc21,inhibition,[1],-0.28%
same,inhibition,[2],0.73%
same,inhibition,[3],-0.35%
same,inhibition,[4],2.94%
same,inhibition,[5],5.71%
same,inhibition,[6],11%
same,inhibition,[7],10.1%
same,inhibition,[8],5.72%
same,inhibition,[9],2.67%
same,inhibition,[10],7.92%
same,inhibition,[11],27.5%
same,inhibition,[12],1.53%
same,inhibition,[13],3.94%
same,inhibition,[14],3.27%
same,inhibition,[15],2.29%
same,inhibition,[16],2.55%
same,inhibition,[17],4.96%
same,inhibition,[18],6.06%
same,inhibition,[19],3.89%
same,inhibition,[20],7.58%
